hcDAF-12 act: activators of H. contortus DAF-12 nuclear receptor | activation, % at 6.8 µM | 370,000 tested, 1.4% active | HEK293 hcDAF-12 lit1-tk-luc reporter, luminescence; 0% DMSO, 100% Δ7-dafachronic acid;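 active = activation above the mean of all tested compounds plus 3 SD, cut at about 5.5% in these data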;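 also: 100% = response to 3 µM Δ7-dafachronic acid high control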
hgDAF-12 ag: agonists of H. glycines DAF-12 nuclear receptor; HEK293 GAL4-hgDAF12 UAS-luciferase reporter, agonist luminescence; normalized to butyrate control; 370,000 tested, 1.8% active; activation, % at 6.8 µM;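 active = activation above a cutoff set at the mean of all screened compounds plus 3 SD, cut at about 10% in these data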;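 also: 0% = DMSO wells and 100% = sodium butyrate wells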
DAX1 inh-1: DAX1 (NR0B1) inhibition, primary screen. HEK293T StAR-luciferase reporter, SF-1/DAX-1 repression relief. inhibition, % at 6.8 µM. 370,000 tested, 1.1% active. AID 652010;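 active = inhibition above the mean over all tested compounds plus 3 SD, cut at about 3.6% in these data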;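 also: 0% = DAX-1 cells with DMSO and 100% = cells lacking DAX-1 with DMSO; higher inhibition means more luminescence from relief of DAX-1 repression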
DAX1 inh-2: inhibits human nuclear receptor DAX1; P51843; HEK293 Gal4-DAX1 luciferase reporter, luminescence; inhibition, % at 6.75 µM; 340,000 tested, 0.99% active; AID 504766;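 active = inhibition above the mean over all tested compounds plus 3 SD, cut at about 4.2% in these data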;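 also: 0% = DAX1-transfected cells with DMSO and 100% = empty-vector control cells with DMSO; inhibition shows as a rise in luminescence from relieved DAX1 repression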
Target sequence (P51843 207-470 limits assumed): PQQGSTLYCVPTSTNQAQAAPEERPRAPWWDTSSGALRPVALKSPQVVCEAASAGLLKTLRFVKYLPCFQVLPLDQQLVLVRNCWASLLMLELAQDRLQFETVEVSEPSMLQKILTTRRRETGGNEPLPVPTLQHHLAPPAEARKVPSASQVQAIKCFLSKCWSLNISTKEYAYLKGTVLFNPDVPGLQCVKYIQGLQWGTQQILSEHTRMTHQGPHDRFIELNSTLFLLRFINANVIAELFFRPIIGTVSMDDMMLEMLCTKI
ssDAF-12 act: S. stercoralis DAF-12 activation, primary screen; activation, % at 6.8 µM; 370,000 tested, 1% active; HEK293 ssDAF-12/GRIP1 lit1-tk-luc reporter, luminescence; % of 3 µM dafachronic acid response;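 active = activation above the mean over all tested compounds plus 3 SD, cut at about 0.9% in these data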;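 also: 0% = DMSO-only wells and 100% = 3 µM delta7-dafachronic acid wells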
LXRb hcDAF ctr: activates human LXR-beta, counter-screen for hcDAF-12 agonists; AID 743027; activation, % at 6.8 µM; shares compounds with hcDAF-12 act; 3,400 tested, under 10 active; HEK293 Gal4-LXR tk-luc reporter, luminescence, 24 h; normalized: DMSO 0%, positive control 100%;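 active = mean percent activation of the reporter above a cutoff set as the average over tested compounds plus their standard deviation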
Target sequence (P55055 whole entry, looked up, the tested form may be a part): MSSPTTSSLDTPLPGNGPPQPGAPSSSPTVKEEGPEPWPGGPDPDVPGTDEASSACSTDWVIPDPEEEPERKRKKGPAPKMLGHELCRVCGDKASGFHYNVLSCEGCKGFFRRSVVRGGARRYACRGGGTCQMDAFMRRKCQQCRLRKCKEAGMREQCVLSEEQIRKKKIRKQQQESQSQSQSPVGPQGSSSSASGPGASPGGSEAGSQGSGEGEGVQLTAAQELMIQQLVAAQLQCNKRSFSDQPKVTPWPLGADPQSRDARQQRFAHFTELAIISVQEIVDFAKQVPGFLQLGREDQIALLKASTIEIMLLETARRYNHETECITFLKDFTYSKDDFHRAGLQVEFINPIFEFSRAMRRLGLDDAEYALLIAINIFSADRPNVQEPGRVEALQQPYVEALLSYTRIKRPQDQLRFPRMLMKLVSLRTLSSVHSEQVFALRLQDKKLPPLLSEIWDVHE
hcDAF12 ag: confirmation of H. contortus DAF-12 agonists; activation, % at 6.8 µM; shares compounds with hcDAF-12 act; HEK293 hcDAF-12 lit1-tk-luc reporter, luminescence; % of Δ7-dafachronic acid response; 3,400 tested, 61% active;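 active = mean activation across triplicate tests above the threshold derived from the earlier primary screen, cut at about 5.5% in these data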;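 also: 0% = DMSO only wells and 100% = 3 µM Δ7-dafachronic acid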
hgDAF12 conf: confirmation of H. glycines DAF-12 agonists; shares compounds with hgDAF-12 ag; HEK293 GAL4-hgDAF12 luciferase reporter, agonist mode; percent of butyrate response; activation, % at 6.8 µM; 3,300 tested, 80% active; AID 743050;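 active = mean activation over triplicate wells above the hit cutoff derived from the earlier primary screen, cut at about 11% in these data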;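 also: 0% = DMSO low control and 100% = 2 mM sodium butyrate high control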
LXR ag 2: counter-screen for DAF-12 agonists: agonists of human LXR-beta; shares compounds with hgDAF-12 ag; HEK293 Gal4-LXR luciferase reporter, 24 h; activation, % at 6.8 µM; 3,300 tested, under 10 active; AID 743051;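 active = mean activation of the triplicate above a set limit carried over from the primary screen, none filed active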
* = called active by the depositor; nt = not tested or not shown. Only some compounds are listed: those with a hit (about 4.1% of all), similar ones and a draw of the others.

SMILES	hcDAF-12 act	hgDAF-12 ag	DAX1 inh-1	DAX1 inh-2	ssDAF-12 act	LXRb hcDAF ctr	hcDAF12 ag	hgDAF12 conf	LXR ag 2
Cc1ccccc1C(=O)Nn1cnc2ccccc2c1=O	9.8*	15.1*	1.0	1.1	1.7*	0.3	8.6*	7.7	0.2
CCCN1CCN(C(=O)c2c(Cl)cnn2C)CC1	-0.4	-1.4	-1.6	0.7	-0.5	nt	nt	nt	nt
C#CCNC(=O)C[C@H]1C[C@@]2(C(=O)OC)C(=C[C@H](C3CCCC3)O[C@@H]2C)N(CCCCCCCC)C1=O	1.1	-2.0	-0.6	nt	-0.5	nt	nt	nt	nt
CN1C(=O)/C(=C/c2ccc(C(=O)Nc3ccc(O)cc3C(=O)O)cc2)SC1=S	3.5	-0.8	0.4	-0.8	-0.5	nt	nt	nt	nt
CC(=O)Nc1ccc(-c2cn3cc(C)ccc3n2)cc1	10.6*	18.5*	3.6*	-0.8	-0.1	1.4	7.4*	11.4*	0.5
COC(=O)[C@]12C[C@H](CC(=O)NCCCN3CCCC3=O)C(=O)N(Cc3cccc4ccccc34)C1=C[C@H](COCc1ccccc1)O[C@@H]2C	-1.3	3.9	-1.1	nt	-0.7	nt	nt	nt	nt
CCOC(=O)C1(C)CCCN1C(=O)c1c(F)cccc1F (centres undefined)	2.2	5.5	0.3	nt	-1.7	nt	nt	nt	nt
O=C(Nc1nc2ccccc2[nH]1)c1cccc(F)c1	13.2*	16.9*	1.5	-0.1	2.3*	1.7	12.2*	17.5*	0.9
C=CCN(CC#Cc1ccc(C(F)(F)F)cc1)Cc1ccc(OC)cc1OC	-2.9	-0.9	-0.7	nt	-1.4	nt	nt	nt	nt
Nc1ccccc1C(=O)N/N=C1\C2CN3CCN(C2)CC1(c1ccccc1)C3	12.2*	13.8*	3.2	5.0*	0.3	-0.2	0.1	1.6	0.1
O=C(Nc1cccc(O)c1)c1c(O)c2ccccc2[nH]c1=O	13.7*	13.3*	2.3	5.0*	3.9*	2.0	15.1*	23.9*	1.2
COc1ccccc1C(=O)Nc1ccc2c(c1)OCCO2	6.8*	13.6*	2.3	1.9	0.6	0.7	6.6*	14.0*	0.7
O=C(COC(=O)CNC(=O)c1cccc(OC(F)F)c1)NNC(=O)c1ccccc1	-1.9	-1.0	0.1	0.2	-0.4	nt	nt	nt	nt
CC(=O)c1ccc(N(C(=O)Cn2nnc(-c3ccccc3)n2)C(C(=O)NC2CCCCC2)c2ccccn2)cc1 (centres undefined)	-2.3	0.4	0.0	-0.8	-0.7	nt	nt	nt	nt
O=C(NNS(=O)(=O)c1ccc(Cl)cc1)c1cc(-c2ccccc2)nc2ccccc12	0.6	-2.2	0.3	-0.1	-1.0	nt	nt	nt	nt
CCN(C[C@H]1N[C@@](C)(C(=O)OC)[C@H]2C(=O)N(C)C(=O)[C@@H]12)S(=O)(=O)c1ccc(F)cc1	-0.4	1.5	1.0	0.0	-0.7	nt	nt	nt	nt
Cc1cccc(C(=O)Nc2ccc3ccccc3c2)c1	7.0*	13.8*	3.5	6.8*	0.8	2.0	6.5*	23.3*	1.0
CCn1ccc(C(=O)N2CCN(c3ncccn3)CC2)n1	-1.7	-0.9	-0.3	0.4	-0.8	nt	nt	nt	nt
CC1(c2nnnn2C2CCCCC2)CCCC(=O)N1CCc1ccc(O)cc1 (centres undefined)	-1.1	-2.7	0.6	nt	-1.1	nt	nt	nt	nt
CC(C)(C)c1ccc(/C=C(\C#N)C(=O)NC2CC2)cc1	0.5	1.2	0.3	nt	-0.2	nt	nt	nt	nt
C(=C\n1nnc2ccccc21)/c1ccccn1	8.4*	18.5*	2.5	1.3	1.2*	2.0	7.5*	24.4*	0.9
CC(=C/c1ccccc1)/C=N/NC(=O)c1cccs1	7.8*	19.5*	2.2	nt	-0.6	1.8	8.2*	14.9*	0.9
CCc1nnc(NC(=O)CSc2ccc(-c3nc4ccc(C)cc4[nH]3)cn2)s1	7.3*	16.9*	4.4*	2.9	0.2	1.5	7.8*	17.7*	0.8
N=C1C(c2ccccc2)=C(O)CN1CCCO	-2.3	-0.1	0.2	1.2	-1.0	nt	nt	nt	nt
O=C(Nc1ccc2c(c1)OCCO2)c1cccc(Cl)c1	9.9*	17.6*	2.0	3.3	-0.1	1.2	3.7	15.4*	0.7
SMILES	hcDAF-12 act	hgDAF-12 ag	DAX1 inh-1	DAX1 inh-2	ssDAF-12 act	LXRb hcDAF ctr	hcDAF12 ag	hgDAF12 conf	LXR ag 2
COc1ccccc1C1c2[nH]c3ccccc3c2CCN1Cc1ccc(NC(C)=O)s1 (centres undefined)	2.8	5.4	-0.7	-1.2	-0.4	nt	nt	nt	nt
Cn1cc(/C=C/C(=O)c2ccccc2)c2ccccc21	11.7*	14.0*	1.6	-0.7	1.4*	1.9	12.6*	21.6*	1.3
CCOc1ccc(C(=O)Nc2ccccc2C(=O)O)cc1	8.2*	18.3*	3.4	-0.3	1.1*	1.1	8.3*	14.9*	0.8
COc1ccccc1CCNC(=O)c1ccccc1SCC(=O)N1CCCC1	-1.2	-0.3	-1.1	0.2	-1.7	nt	nt	nt	nt
Clc1ccc(-c2cn3cc(Cl)ccc3n2)cc1	19.7*	14.1*	2.9	-0.4	3.2*	2.1	17.9*	21.6*	1.4
O=C(NCCCn1ccnc1)c1cc2c(ccc3ccccc32)o1	-0.6	3.0	-0.4	nt	-1.1	nt	nt	nt	nt
C[C@@H]1COc2cc(Br)ccc2S(=O)(=O)N1Cc1cn(Cc2ccc(Cl)cc2)nn1	0.1	0.4	-0.6	nt	-0.5	nt	nt	nt	nt
CCOc1ccc(-c2csc(N3CCC(C(N)=O)CC3)n2)cc1	4.0	4.4	nt	nt	-1.5	nt	nt	nt	nt
Cc1csc(NC(=O)c2ccc3ccccc3n2)n1	21.1*	18.2*	2.6	1.4	4.1*	1.6	16.3*	26.0*	1.0
O=C(N/N=C/c1cccnc1)c1[nH]ncc1Br	6.8*	13.4*	1.2	-0.1	-0.4	0.0	1.4	4.7	0.1
CC1(C)CC(/C=C/c2ccccc2)=Nc2ccccc2N1	7.6*	19.1*	1.7	6.0*	1.8*	0.0	1.6	9.9	0.3
Oc1ccc(C=NNc2nc3ccccc3s2)c(O)c1	9.6*	13.3*	2.3	3.2	1.8*	1.9	5.2	10.9*	1.4
CCCCNS(=O)(=O)CCNCc1ccco1	-2.2	-0.2	-0.3	0.1	-1.0	nt	nt	nt	nt
Cc1ccc(-c2cc(-c3ccccc3C)[nH]n2)c(O)c1	6.8*	13.9*	3.1	2.5	0.8	0.7	5.1	16.6*	0.7
COc1ccccc1OC(C)C(=O)Nc1ccc2c(c1)OCCO2 (centres undefined)	-1.7	-1.2	-0.1	0.0	-1.2	nt	nt	nt	nt
COc1ccc(C(=O)c2coc3ccc(OC(C)=O)cc23)cc1	7.3*	13.9*	2.4	-1.2	0.2	1.7	8.1*	23.4*	1.2

Source: PubChem BioAssay (The Scripps Research Institute Molecular Screening Center)
